# Compounds with a hit are over-represented: about 6.9% of the library has one in this group of screens.
# Beta apoptosis: inhibitors of cytokine-induced beta cell apoptosis, primary screen, luminescence. INS-1E cytokine-induced death, ATP luminescence, 48 h; percent of positive-control rescue, neutral wells zero. protection from apoptosis, % (test concentration not listed). 300,000 compounds, 0.8% hits. AID 435005, 2010;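 active = Every replicate reaches about 75%, or at least half do and their mean reaches it too, limit read from the data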;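 note: higher means more ATP so stronger rescue from cytokine killing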
# SKKanGAS inh: S. pyogenes SKKanGAS growth inhibitors in kanamycin, primary screen, streptokinase expression inhibitor project, SKKanGAS strain, BacTiter-Glo luminescence | inhibition, % at 7.5 µM | 6 h | 300,000 compounds, 1.3% hits;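 active = mean replicate score, as percent of positive control median, at least 50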;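 note: strain carries kanamycin resistance gene driven by streptokinase promoter and grows in 40 µg/ml kanamycin; loss of luminescence reflects streptokinase promoter inhibition or plain growth inhibition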
# NR3A LBD binder: binders of NR3A ligand-binding domain, primary screen, biophysical, differential scanning fluorimetry, uHTS | Glutamate receptor ionotropic, NMDA 3A (GRIN3A) ligand-binding domain | NR3A LBD differential scanning fluorimetry, Tm shift; 0% = protein alone, 100% = glycine-bound protein | Tm shift relative to glycine control, % at 25 µM | 340,000 compounds, 2.5% hits | AID 1259313, 2017;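 active = melting temperature shift of at least 10% of the positive control shift, at one fixed dose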
# CSC inhib: cancer stem cell viability inhibitors, primary screen, luminescence; 300,000 compounds, 1.1% hits; cancer stem cell-like cells viability; inhibition, % at 7.5 µM; in the data active = inhibition above about 75%; tested in HMLE shEcad cells
# Mdm2-MdmX inh: inhibitors of human Mdm2-MdmX association, primary screen, cell-based, luminescence, split luciferase, SaOS-2, uHTS; SaOS-2 split-luciferase Mdm2/MdmX complementation; 330,000 compounds, 3% hits; inhibition, % at 8 µM;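 active = inhibition of at least 50% at 8 µM in the primary screen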
# Target sequence (O15151 whole entry, looked up): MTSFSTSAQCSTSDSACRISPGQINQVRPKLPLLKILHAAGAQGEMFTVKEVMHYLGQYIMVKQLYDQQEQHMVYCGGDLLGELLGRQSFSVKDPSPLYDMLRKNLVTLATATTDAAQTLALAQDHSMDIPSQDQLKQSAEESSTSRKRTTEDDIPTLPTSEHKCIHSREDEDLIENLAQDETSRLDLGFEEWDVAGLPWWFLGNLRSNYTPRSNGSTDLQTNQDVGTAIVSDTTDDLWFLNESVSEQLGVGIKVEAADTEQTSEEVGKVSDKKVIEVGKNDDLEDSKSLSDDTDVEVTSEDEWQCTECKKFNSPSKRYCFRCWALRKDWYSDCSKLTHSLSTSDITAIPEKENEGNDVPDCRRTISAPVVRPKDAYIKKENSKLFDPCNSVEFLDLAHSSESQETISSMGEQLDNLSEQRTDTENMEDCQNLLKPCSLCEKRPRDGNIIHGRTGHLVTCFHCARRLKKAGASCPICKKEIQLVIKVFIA
# Target sequence (Q00987 whole entry, looked up): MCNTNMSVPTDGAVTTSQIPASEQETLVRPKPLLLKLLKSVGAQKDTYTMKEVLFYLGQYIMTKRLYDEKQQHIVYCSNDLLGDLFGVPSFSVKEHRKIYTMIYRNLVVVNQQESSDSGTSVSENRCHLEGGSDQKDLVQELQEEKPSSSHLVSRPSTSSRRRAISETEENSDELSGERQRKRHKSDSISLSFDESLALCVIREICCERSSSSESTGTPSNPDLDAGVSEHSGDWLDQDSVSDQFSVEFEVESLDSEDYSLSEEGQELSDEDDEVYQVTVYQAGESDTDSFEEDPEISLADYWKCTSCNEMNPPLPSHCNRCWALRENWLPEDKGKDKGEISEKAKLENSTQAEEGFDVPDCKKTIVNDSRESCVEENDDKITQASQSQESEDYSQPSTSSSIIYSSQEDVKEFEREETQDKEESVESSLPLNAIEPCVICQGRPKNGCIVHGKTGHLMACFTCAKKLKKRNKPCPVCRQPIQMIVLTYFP
# MPTP inh: mitochondrial permeability transition pore inhibitors, primary screen, biochemical, isolated mouse mitochondria, absorbance; Ca2+ swelling absorbance, 30 min; inhibition, % at 10 µM; 360,000 compounds, 1.4% hits;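 active = inhibition of 50% or more, scaled per plate between neutral and stimulator controls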
# Mdm2 MdmX conf: Mdm2-MdmX complex disruptors, retested hits, confirmation, luminescence, single concentration; inhibition, % at 8 µM; 10,000 compounds, 55% hits; AID 489028, 2010; shares compounds with Mdm2-MdmX inh; Mdm2-MdmX binding, luminescent assay; in the data active = inhibition above about 40%
# Full FLuc ctr: full-length luciferase signal inhibition, confirmation, counter-screen for Mdm2/MdmX interaction inhibitor project, cell-based, single concentration, SaOS-2; shares compounds with Mdm2-MdmX inh; SaOS-2 full-length luciferase counterscreen, luminescence; inhibition, % at 8 µM; 6,200 compounds, 77% hits; AID 504607, 2011;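 active = mean inhibition at 8 µM reaching about 37%, which flags the compound as non-specific, limit read from the data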;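 note: p53-null SaOS-2 cells with luciferase driven by a doxycycline-inducible promoter; compound on cells about two nights before reading with doxycycline added after day one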
# MPTP counter: fluorescence retest of MPTP screen hits in isolated mitochondria, single concentration; inhibition, % at 10 µM; 5,000 compounds, 78% hits; shares compounds with MPTP inh; membrane potential, Rhodamine 123 fluorescence; in the data active = inhibition above about 22%
# MPTP swell DR: mitochondrial permeability transition pore inhibitors, dose response, biochemical, absorbance, uHTS hits; shares compounds with MPTP inh; isolated mitochondria swelling; IC50, µM; 780 compounds, 58% hits; in the data active = IC50 below about 20 µM
# MPTP counter DR: fluorescent counter-screen in isolated mitochondria, dose response, counter-screen for MPTP inhibitor project, biochemical, fluorescence, uHTS hits. shares compounds with MPTP inh. isolated mitochondria counterscreen, fluorescence read-out. IC50, µM. 780 compounds, 49% hits. AID 651564, 2012; in the data active = IC50 below about 80 µM
# A number is an active result; i = inactive; nt = no result shown; + = active, no number.
SMILES,Beta apoptosis,SKKanGAS inh,NR3A LBD binder,CSC inhib,Mdm2-MdmX inh,MPTP inh,Mdm2 MdmX conf,Full FLuc ctr,MPTP counter,others
CC1CN(S(=O)(=O)c2ccc(NC(=O)c3cc(-c4ccccc4O)n[nH]3)cc2)CC(C)O1 (centres undefined),i,i,36,i,58,79,i,nt,72,
CC(C)(C)OC(=O)CC[C@@H](C(=O)NCCCCCCCCCCC(=O)N1CCN(C(=O)OC(C)(C)C)CC1)n1cc(CCCCCNC(=O)OC(C)(C)C)nn1,i,nt,i,i,i,i,nt,nt,nt,
Cc1c(Cc2ccccc2)c(=O)n2c([nH]c3ccccc32)c1C#N,i,i,i,i,61,84,42,57,74,
Cc1ccc(-n2nc3c(c2NC(=O)c2ccc4c(c2)OCO4)CS(=O)(=O)C3)c(C)c1,i,i,i,i,i,i,nt,nt,nt,
COc1ccc(-c2nc(-c3cccc(C)c3)nc(N3CCN(C)CC3)c2C#N)cc1,i,i,i,i,66,91,74,57,i,MPTP swell DR=i;MPTP counter DR=i
O=C1C=C(NCc2ccc(Cl)cc2)CC(c2ccco2)C1 (centres undefined),i,i,i,i,i,i,nt,nt,nt,
CCC(=O)C1CCCN(C(=O)c2ccc(OC3CCN(C(=O)CCOC)CC3)cc2)C1 (centres undefined),i,i,i,i,i,i,nt,nt,nt,
O=C(Nc1ccc(Cl)c(Cl)c1)Nc1nnc(CC2=CCCCC2)s1,84,i,i,i,89,89,i,nt,i,MPTP swell DR=3.5;MPTP counter DR=<2.5
O=C(COC(=O)CCc1c[nH]c2ccccc12)Nc1cc([N+](=O)[O-])ccc1Cl,i,i,i,i,i,i,nt,nt,nt,
CCCSc1nnc(NC(=O)Nc2ccc(F)cc2)s1,i,i,i,i,95,86,85,i,98,
O=c1c2ccccc2nc(N/N=C/c2c(O)ccc3ccccc23)n1O,98,i,12,112,71,52,68,i,i,
N#C/C(=N\Nc1cccc([N+](=O)[O-])c1)C(=O)c1ccc(Br)cc1,104,i,29,102,97,93,89,i,41,
O=C(O)Cc1ccc2c(c1)Cc1cccnc1O2,nt,nt,nt,nt,nt,i,nt,nt,nt,
CCN1C(=O)[C@H]2[C@@H](c3ccc(C)cc3)N3C(=O)N(c4ccc(C(F)(F)F)cc4)C(=O)[C@@]3(Cc3ccccc3)[C@H]2C1=O,i,i,i,i,i,i,nt,nt,nt,
CC1CCc2nc3ccccc3c(C(=O)OCC(=O)N3CCc4ccccc43)c2C1 (centres undefined),i,i,i,i,i,i,nt,nt,nt,
O=C(Nc1nc2ccc([N+](=O)[O-])cc2s1)c1ccco1,i,i,nt,i,i,nt,nt,nt,nt,
Cc1ccc(NC(=O)c2ccccc2NS(=O)(=O)c2ccc(Cl)s2)cc1,77,i,26,i,90,68,81,i,76,
O=C(Nc1ccc(NC(=O)c2ccncc2)cc1)c1ccncc1,i,i,nt,i,i,nt,nt,nt,nt,
Cc1ccccc1C(=O)c1cccn1CC(=O)NCCC1=CCCCC1,i,i,i,i,i,i,nt,nt,nt,
CCc1ccc(C(=O)NNC(=O)CCc2nc3ccccc3c(=O)[nH]2)cc1,i,i,i,i,i,i,nt,nt,nt,
NC(N)=Nc1nc(-c2ccccc2)c2cc(F)ccc2n1,i,i,i,i,66,82,60,49,i,MPTP swell DR=6.2;MPTP counter DR=47
O=C(NNc1ccccc1Br)C(O)(c1cccc(C(F)(F)F)c1)c1cccc(C(F)(F)F)c1,125,101,32,i,94,95,78,87,74,
CC(=O)c1sc(NC(=O)C2(F)C(F)(F)C(F)(F)C(F)(F)C(F)(F)C2(F)F)nc1C,109,i,i,i,93,95,85,i,91,
Cc1ccc(Nc2nc(N)[nH]c(=O)c2N=O)cc1,i,i,i,i,i,i,nt,nt,nt,
Cc1ccc(CSC(Nc2ccc(F)cc2)=C(C#N)C#N)cc1,117,i,i,i,91,95,92,i,93,
SMILES,Beta apoptosis,SKKanGAS inh,NR3A LBD binder,CSC inhib,Mdm2-MdmX inh,MPTP inh,Mdm2 MdmX conf,Full FLuc ctr,MPTP counter,others
CCN1CCN(C(=O)c2cc(=O)c3cc(C)ccc3o2)CC1,i,i,i,i,i,i,nt,nt,nt,
CCn1cc(CNC(=O)CCc2nnc(CCC3CCCCC3)o2)cn1,i,i,i,i,i,i,nt,nt,nt,
CCC(C)[C@@H](CN)NCC1(c2ccccc2)CC1 (some centres undefined),i,nt,i,i,i,i,nt,nt,nt,
Cc1cc(C(=O)N2CCCC(C)(C(=O)NS(=O)(=O)C3CC3)C2)nn1C(C)(C)C (centres undefined),nt,nt,nt,nt,nt,i,nt,nt,nt,
Cc1cc(/C=N/n2cnnc2)c(C)n1-c1ccc(OCc2ccc(Cl)cc2)cc1,122,62,i,i,61,114,62,92,100,
O=C(Nc1cccc(S(=O)(=O)N2CCOCC2)c1)c1ccc(N2CCCC2=O)cc1,i,nt,i,i,i,i,nt,nt,nt,
Cc1cccc(N(CC(=O)NCc2ccco2)C(=O)CCC(=O)Nc2nccs2)c1C,i,i,i,i,i,i,nt,nt,nt,
COc1ccc(C[C@H]2CN3C(=NC[C@@H]3C(C)C)N2CCNC(=O)c2ccc(C)c(Br)c2)cc1,i,i,i,i,64,69,i,nt,i,
Cc1cc(SCC(=O)N/N=C/c2ccc(O)cc2O)c(C)cc1Br,i,79,18,96,61,91,66,67,56,
COc1cc(OC)c(/C=N/NC(=O)c2ccncc2)c(OC)c1,i,i,i,i,i,i,nt,nt,nt,
CCn1cc(C(=O)NCc2ccccc2)c(=O)c2cc(F)c(N3CCN(C(=O)c4ccco4)CC3)cc21,nt,i,i,i,i,i,nt,nt,nt,
O=C(Nc1ccccc1Cc1ccccc1)c1ccccc1NS(=O)(=O)c1ccc(Cl)s1,i,117,34,+,93,64,92,i,51,

# Screens: PubChem BioAssay, several laboratories
